Assay results published in PubChem BioAssay (NCI).
Compounds without any hit were thinned out: in the full panel of roughly 83,000, 20% have a hit.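 Each cell line was grown in a 96-well plate and treated with one concentration of compound for 48 hours. Values below 10 were considered active.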 Values without a mark were called inactive. The source made the active and inactive calls.

Key:
Experiment in all cases: NCI-60 one-dose screen, 48 h (100 = growth as untreated, 0 = no growth, -100 = all killed)
Details in all cases: 10 µM unless noted
RPMI-8226 leukemia = system: RPMI-8226 leukemia
OVCAR-8 ovarian = system: OVCAR-8 ovarian
OVCAR-5 ovarian = system: OVCAR-5 ovarian
OVCAR-4 ovarian = system: OVCAR-4 ovarian
SK-OV-3 ovarian = system: SK-OV-3 ovarian
IGROV1 ovarian = system: IGROV1 ovarian
OVCAR-3 ovarian = system: OVCAR-3 ovarian
HS 578T breast = system: HS 578T breast
NCI/ADR-RES ovarian = system: NCI/ADR-RES ovarian

SMILES | growth (RPMI-8226 leukemia) | growth (OVCAR-8 ovarian) | growth (OVCAR-5 ovarian) | growth (OVCAR-4 ovarian) | growth (SK-OV-3 ovarian) | growth (IGROV1 ovarian) | growth (OVCAR-3 ovarian) | growth (HS 578T breast) | growth (NCI/ADR-RES ovarian)
COc1ccc(-c2ccc(=O)oc2C#Cc2cc(OC)c(OC)c(OC)c2)cc1O | 15.3% | 20% | 46.2% | 58.6% | 30.7% | 28.9% | -67.2% (active) | -8.91% (active) | 16.4%
COc1cc2ncnc(Nc3ccc(F)c(Cl)c3)c2cc1OCC(=O)N1CCN(c2ccc(F)cc2)CC1 | 98.8% | 107% | 60.6% | 82% | 88.1% | 46.9% | 83.4% | 89.3% | 82.7%
C#CC#CC#CC#CC#CC#CC#CC#CC[C@H]1OC[C@H](COC(=O)O[C@@H](C(=O)O[C@H]2C[C@@]3(O)[C@@H](OC(=O)c4ccccc4)[C@@H]4[C@]5(OC(C)=O)CO[C@@H]5C[C@H](O)[C@@]4(C)C(=O)[C@H](OC(C)=O)C(=C2C)C3(C)C)[C@@H](NC(=O)c2ccccc2)c2ccccc2)O1 | 16% | 52.7% | 38.4% | 60.7% | 66.2% | 48.1% | 15.7% | 43.7% | 106%
Cc1nn(-c2ccccc2)c(/N=C/N(C)C)c1/C=C/C(=O)c1ccc(Cl)cc1 | 6.91% (active) | 101% | 81.7% | 98.3% | 111% | 81.2% | 103% | 92.2% | 86.9%
O=C(O)c1cccc(N/C=C/C(=O)c2cc3cc(Br)ccc3oc2=O)c1 | 101% | 105% | 98.8% | 95.1% | 98.9% | 106% | 95.8% | 94.7% | 104%
COC(=O)c1ccc2c(c1)c1c(C)c3ccncc3c(C)c1n2C | 26.8% | 28.8% | 44.9% | 22% | 40% | 24% | 39.5% | 35.6% | 29.3%
COC(=O)/C=C1/SC(=Nc2cccc(Cl)c2)N(CCc2c[nH]c3ccc(O)cc23)C1=O | -23.9% (active) | -4.55% (active) | 58.7% | 24.9% | 86.6% |  | 3.41% (active) | 27.7% | 18.4%
CC[C@]12C=CCN3CC[C@@]4(c5ccc(OC)cc5N(C)[C@H]4[C@@](O)(C(=O)OC)[C@@H]1OC(=O)CCCN1CCOCC1)[C@@H]32 | 96.2% | 104% | 114% | 108% | 111% | 112% | 108% | 107% | 106%
COc1ccccc1-n1c(-c2cc(O)ccc2C)cn2c3c(=O)[nH]c(=O)n(C)c3nc12 | 90.7% |  | 95.3% | 98.2% | 47.4% | 10.3% | 65.3% | 20.4% | 101%
C/C(=C(/c1ccc(Cl)cc1)c1ccc(OCCCN(C)C)cc1)c1ccc(Cl)cc1 | 55.6% | 96.1% | 101% | 104% | 120% | 85.7% | 86.3% | 87.1% | 97.7%
CN(C)c1ccc(C(=NO)c2ccc(N(C)C)cc2)cc1 | 49.5% | 39.4% | 81.4% | 71.3% | 57.7% | 51.9% | -15.1% (active) | 51.1% | 13.4%
